Out of some 5,500 compounds screened, about 2,000 (36%) were called active. Another 18% or so got no clear call; they are omitted. Cut-off read from the data, not from the text of the source: active = normalized growth mostly below about 0.91 (no sharp cut-off); inconclusive = no clear call, values can overlap the other calls; inactive = mostly above about 0.92. The list shows a part of the results.
Assay: chemical genetic growth profiling, strain panel (AID 1159580);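 note: tested at 20 µM; growth read once vehicle control cultures reached saturation at 30 °C; 1 = growth at the plate median or of vehicle wells; lower values mean less growth of the strain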
Conditions: growth OD

Measured: normalized growth

c1ccc2c(CC3=NCCN3)cccc2c1
inactive: S. cerevisiae deletion strains, locus YJR075W, strain HOC1, stronger effect = lower value 1 | S. cerevisiae deletion strains, locus YKL009W, strain mrt4, stronger effect = lower value 1.01 | S. cerevisiae deletion strains, locus YKL068W, stronger effect = lower value 1.01 | S. cerevisiae deletion strains, locus YKL085W, strain MDH1 (second series), stronger effect = lower value 1.02 | S. cerevisiae deletion strains, locus YKL085W, strain MDH1, stronger effect = lower value 1.02 | S. cerevisiae deletion strains, locus YKL160W, strain elf1, stronger effect = lower value 0.984 | S. cerevisiae deletion strains, locus YKL190W, strain CNB1, stronger effect = lower value 1 | S. cerevisiae deletion strains, locus YKR001C, strain vps1, stronger effect = lower value 1.01 | S. cerevisiae deletion strains, locus YKR026C, strain gcn3, stronger effect = lower value 0.984 | S. cerevisiae deletion strains, locus YKR091W, strain srl3, stronger effect = lower value 0.98 | S. cerevisiae deletion strains, locus YLL001W, strain dnm1, stronger effect = lower value 0.986 | S. cerevisiae deletion strains, locus YLL026W, stronger effect = lower value 0.997 | S. cerevisiae deletion strains, locus YLL041C, strain sdh2, stronger effect = lower value 0.972 | S. cerevisiae deletion strains, locus YLR027C, strain aat2, stronger effect = lower value 0.973 | S. cerevisiae deletion strains, locus YLR039C, strain RIC1, stronger effect = lower value 1.04 | S. cerevisiae deletion strains, locus YLR058C, strain SHM2, stronger effect = lower value 1.01 | S. cerevisiae deletion strains, locus YLR102C, strain apc9, stronger effect = lower value 1.02 | S. cerevisiae deletion strains, locus YLR113W, strain HOG1, stronger effect = lower value 0.991 | S. cerevisiae deletion strains, locus YLR221C, strain rsa3, stronger effect = lower value 0.995 | S. cerevisiae deletion strains, locus YLR258W, strain gsy2, stronger effect = lower value 0.991 | S. cerevisiae deletion strains, locus YLR262C, strain YPT6 (second series), stronger effect = lower value 0.97 | S. cerevisiae deletion strains, locus YLR262C, strain YPT6, stronger effect = lower value 1.03 | S. cerevisiae deletion strains, locus YLR268W, strain sec22, stronger effect = lower value 1.02 | S. cerevisiae deletion strains, locus YLR320W, strain mms22, stronger effect = lower value 0.979 | S. cerevisiae deletion strains, locus YLR330W, strain CHS5, stronger effect = lower value 1.01 | S. cerevisiae deletion strains, locus YLR342W, strain FKS1 (second series), stronger effect = lower value 1.03 | S. cerevisiae deletion strains, locus YLR342W, strain FKS1, stronger effect = lower value 0.971 | S. cerevisiae deletion strains, locus YLR357W, strain rsc2, stronger effect = lower value 0.942 | S. cerevisiae deletion strains, locus YLR370C, strain arc18, stronger effect = lower value 0.978 | S. cerevisiae deletion strains, locus YLR371W, strain rom2, stronger effect = lower value 1.04 | S. cerevisiae deletion strains, locus YLR384C, strain iki3, stronger effect = lower value 0.962 | S. cerevisiae deletion strains, locus YLR418C, strain cdc73, stronger effect = lower value 1.02 | S. cerevisiae deletion strains, locus YML016C, strain PPZ1, stronger effect = lower value 1.01 | S. cerevisiae deletion strains, locus YML032C, strain rad52, stronger effect = lower value 1.03 | S. cerevisiae deletion strains, locus YML120C, strain ndi1, stronger effect = lower value 0.977 | S. cerevisiae deletion strains, locus YML124C, strain tub3, stronger effect = lower value 1.02 | S. cerevisiae deletion strains, locus YMR058W, strain fet3, stronger effect = lower value 0.976 | S. cerevisiae deletion strains, locus YMR078C, strain ctf18, stronger effect = lower value 1.02 | S. cerevisiae deletion strains, locus YMR125W, strain sto1, stronger effect = lower value 0.938 | S. cerevisiae deletion strains, locus YMR129W, stronger effect = lower value 0.96 | S. cerevisiae deletion strains, locus YMR205C, strain PFK2, stronger effect = lower value 0.987 | S. cerevisiae deletion strains, locus YMR223W, strain ubp8, stronger effect = lower value 1.01 | S. cerevisiae deletion strains, locus YMR231W, strain pep5, stronger effect = lower value 0.981 | S. cerevisiae deletion strains, locus YMR263W, strain SAP30, stronger effect = lower value 1 | S. cerevisiae deletion strains, locus YMR307W, strain GAS1, stronger effect = lower value 1.01 | S. cerevisiae deletion strains, locus YNL067W, strain RPL9B, stronger effect = lower value 1 | S. cerevisiae deletion strains, locus YNL071W, strain lat1, stronger effect = lower value 0.961 | S. cerevisiae deletion strains, locus YNL128W, strain TEP1, stronger effect = lower value 1.01 | S. cerevisiae deletion strains, locus YNL153C, strain GIM3, stronger effect = lower value 1 | S. cerevisiae deletion strains, locus YNL183C, strain NPR1, stronger effect = lower value 0.957 | S. cerevisiae deletion strains, locus YNL209W, strain ssb2, stronger effect = lower value 0.968 | S. cerevisiae deletion strains, locus YNL233W, strain BNI4, stronger effect = lower value 1.01 | S. cerevisiae deletion strains, locus YNL248C, strain rpa49, stronger effect = lower value 0.963 | S. cerevisiae deletion strains, locus YNL250W, strain rad50, stronger effect = lower value 1.02 | S. cerevisiae deletion strains, locus YNL271C, strain bni1, stronger effect = lower value 1.02 | S. cerevisiae deletion strains, locus YNL298W, strain CLA4, stronger effect = lower value 1.01 | S. cerevisiae deletion strains, locus YNL307C, strain MCK1, stronger effect = lower value 1.03 | S. cerevisiae deletion strains, locus YNL322C, strain KRE1 (second series), stronger effect = lower value 0.958 | S. cerevisiae deletion strains, locus YNL322C, strain KRE1, stronger effect = lower value 1 | S. cerevisiae deletion strains, locus YNR049C, strain mso1, stronger effect = lower value 0.982 | S. cerevisiae deletion strains, locus YNR052C, strain pop2, stronger effect = lower value 1.02 | S. cerevisiae deletion strains, locus YOL006C, strain TOP1, stronger effect = lower value 1.03 | S. cerevisiae deletion strains, locus YOL012C, strain htz1 0.662 | S. cerevisiae deletion strains, locus YOL147C, strain pex11, stronger effect = lower value 1.02 | S. cerevisiae deletion strains, locus YOR001W, strain rrp6, stronger effect = lower value 0.934 | S. cerevisiae deletion strains, locus YOR061W, strain CKA2, stronger effect = lower value 1.01 | S. cerevisiae deletion strains, locus YOR069W, strain VPS5, stronger effect = lower value 1 | S. cerevisiae deletion strains, locus YOR070C, strain gyp1, stronger effect = lower value 1.01 | S. cerevisiae deletion strains, locus YOR080W, strain dia2, stronger effect = lower value 0.965 | S. cerevisiae deletion strains, locus YOR083W, strain WHI5, stronger effect = lower value 0.994 | S. cerevisiae deletion strains, locus YOR106W, strain vam3, stronger effect = lower value 0.97 | S. cerevisiae deletion strains, locus YOR136W, strain idh2, stronger effect = lower value 1.02 | S. cerevisiae deletion strains, locus YOR144C, strain elg1, stronger effect = lower value 1.02 | S. cerevisiae deletion strains, locus YOR184W, strain ser1, stronger effect = lower value 1.02 | S. cerevisiae deletion strains, locus YOR231W, strain MKK1, stronger effect = lower value 1.02 | S. cerevisiae deletion strains, locus YOR265W, strain rbl2, stronger effect = lower value 0.987 | S. cerevisiae deletion strains, locus YOR270C, strain vph1, stronger effect = lower value 0.914 | S. cerevisiae deletion strains, locus YOR290C, strain snf2, stronger effect = lower value 0.984 | S. cerevisiae deletion strains, locus YOR316C, strain cot1, stronger effect = lower value 1.03 | S. cerevisiae deletion strains, locus YPL051W, strain arl3, stronger effect = lower value 0.988 | S. cerevisiae deletion strains, locus YPL055C, strain LGE1, stronger effect = lower value 1.02 | S. cerevisiae deletion strains, locus YPL078C, strain atp4, stronger effect = lower value 0.981 | S. cerevisiae deletion strains, locus YPL106C, strain sse1, stronger effect = lower value 0.968 | S. cerevisiae deletion strains, locus YPL240C, strain hsp82, stronger effect = lower value 0.997 | S. cerevisiae deletion strains, locus YPL241C, strain CIN2, stronger effect = lower value 1 | S. cerevisiae deletion strains, locus YPL256C, strain CLN2, stronger effect = lower value 0.987 | S. cerevisiae deletion strains, locus YPR119W, strain clb2, stronger effect = lower value 1.02 | S. cerevisiae deletion strains, locus YPR141C, strain kar3, stronger effect = lower value 1.03 | S. cerevisiae deletion strains, locus YPR163C, strain tif3, stronger effect = lower value 1.02 | S. cerevisiae deletion strains, locus YPR167C, strain met16, stronger effect = lower value 1.02 | S. cerevisiae deletion strains, strain wtn01, stronger effect = lower value 1.02 | S. cerevisiae strains, strain wild type, stronger effect = lower value 1

From PubChem BioAssay AID1159580 (chemical genetic matrix, 2015)
